From PubChem BioAssay
Shown is part of a subset that was picked to be rich in hits.
LmPK inhibitor – qHTS Assay for Inhibitors of Leishmania Mexicana Pyruvate Kinase (LmPK); purified LmPK, Kinase-Glo ATP luminescence, 1 h; Potency, µM (highest dose often 57.5 µM), inactives show top-dose activity change, negative = inhibition, actives largely listed as inhibitors; actives 0.37% (n = 290,000); also: potency is read from the fitted curve at half-maximal effect; % is scaled to controls: 0 for no effect and ±100 for the full control effect
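In 50 mM imidazole pH 7.2 with 7 mM MgCl2, LmPK (0.1 nM) turned over PEP (0.5 mM) and ADP (0.1 mM) for 1 h at room temperature. Luciferase read-out of ATP.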
TbPYK inhibitor – qHTS of Trypanosoma Brucei Inhibitors; actives 0.12% (n = 410,000); AID 624173, 2012; TbPYK enzyme, Kinase-Glo Plus ATP luminescence, 45 min; Potency, µM (highest dose often 76.8 µM), for inactives: top-dose activity, negative = inhibition, usual class: inhibitors; also: potency is read from the fitted curve at half-maximal effect; % is scaled to controls: 0 for no effect and ±100 for the full control effect; nearly all actives have a fitted effect of over 50% in size
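Assay buffer: 50 mM TEA pH 7.2, 100 mM KCl, 10 mM MgCl2, 0.05% BSA, 0.01% Tween-20. Pyruvate kinase from T. brucei plus substrate met compound, then ADP (130 uM final). Luminescence was read post 45 min RT.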
RE007 growth inh – qHTS Assay for Inhibitors of the HIV-1 protein Vpr; S. pombe RE007 Vpr strain, BacTiter-Glo ATP luminescence, 24 h; Potency, µM (titrated, usually from 92.2 µM), without a hit: top-dose activity change, negative = less growth, usual class: inhibitors; actives 0.21% (n = 360,000); active = well fitted falling curve with a large enough effect; inconclusive = small, poorly fitted or top-dose-only effect; inactive = no such curve, though single readings can be large or run the other way; also: potency is read from the fitted curve at half-maximal effect; % is scaled to controls: 0 for no effect and ±100 for the full control effect; nearly all actives have a fitted effect of over 50% in size
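Fission yeast strain RE007, carrying one chromosomally integrated HIV-1 vpr copy, was seeded at OD 0.01 in PMG+AL medium with 23 nL pinned compound. After 24 h at 30 °C and 99% humidity, viability was read by BacTiter-Glo luminescence.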
CHX counter – Cycloheximide Counterscreen for Small Molecule Inhibitors of Shiga Toxin | max response, % | cell reporter, cycloheximide protein synthesis inhibition counterscreen | actives 12% (n = 300,000); in the data active = max response mostly above about 13%, no sharp cut-off; inactive = mostly below about 14%; also: read at 38.3 µM for the half of the compounds with a filed dose; 0% is about no effect
Shiga inhibitor – A qHTS for Small Molecule Inhibitors of Shiga Toxin; Vero cells, Shiga toxin protein synthesis inhibition reporter; inhibition, % at 38.7 µM; actives 9.2% (n = 290,000); AID 2315, 2010; in the data active = inhibition mostly above about 28%, no sharp cut-off; inactive = mostly below about 43%; also: 0% is about no effect
Giardia FBPA inh – qHTS Assay for Inhibitors of Fructose-1,6-bisphosphate Aldolase from Giardia Lamblia; A8B2U2; purified Giardia FBPA; Potency, µM (top dose mostly 59.6 µM), for the others: at the top dose activity, negative = inhibition, actives largely listed as inhibitors; actives 0.71% (n = 290,000); AID 2451, 2010; also: potency is read from the fitted curve at half-maximal effect; % is scaled to controls: 0 for no effect and ±100 for the full control effect; nearly all actives have a fitted effect of over 55% in size
Target sequence (A8B2U2 whole entry, looked up): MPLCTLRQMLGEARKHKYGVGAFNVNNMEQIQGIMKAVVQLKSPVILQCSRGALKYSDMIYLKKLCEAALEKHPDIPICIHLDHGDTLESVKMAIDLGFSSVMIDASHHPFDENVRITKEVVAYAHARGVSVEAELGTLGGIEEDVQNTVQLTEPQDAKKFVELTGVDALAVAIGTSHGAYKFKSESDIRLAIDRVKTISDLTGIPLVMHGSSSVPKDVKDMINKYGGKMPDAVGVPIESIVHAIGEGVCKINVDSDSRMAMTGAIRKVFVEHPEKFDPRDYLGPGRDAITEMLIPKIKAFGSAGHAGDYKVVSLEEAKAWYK
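40 nM FBPA preincubated 10 min at RT with compound (up to 57.5 uM final), then substrate plus GAPDH/TPI/NAD/arsenate coupling and diaphorase/resazurin added. Fluorescence read after 20 min at RT, 525/598 nm.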
Numbers without * were called inactive; ? = inconclusive; . = no result given; [ ] = dose if it differs, or a comment. Unless noted, calls follow the shape of the dose curve; as a rule, active = well fitted curve in the direction sought with a large enough effect; inconclusive = small, poorly fitted or top-dose-only effect, or another doubt; inactive = no such curve, though single readings can be large; an effect the other way counts as inactive or inconclusive.

SMILES	LmPK inhibitor	TbPYK inhibitor	RE007 growth inh	CHX counter	Shiga inhibitor	Giardia FBPA inh
CC12CN3CC(C)(CN(C1)C3c1ccc3ccccc3c1O)C2=O (centres undefined)	8%	-2%	-11%	-2	40	13µM*
CC(C)(C)c1cc(NCCCn2ccnc2)n2ncc(-c3ccccc3)c2n1	1%	-1%	9%	37*	67*	0%
Cc1ccc(NC(=O)C2Oc3ccccc3OC2C)cc1 (centres undefined)	1%	1%	?	15*	19	5%
Cc1cc(Br)c(NC(=O)CN2CCCC2)c(Br)c1	1%	-7%	-12%	16*	64*	-15%
CCCCOc1ccc(C(=O)Nc2cc(C)c(OCC(=O)N3CCOCC3)c(C)c2)cc1	4%	-6%	4%	22*	11	-1%
CN(C)c1ccc(C2CC(=O)C=C(Nc3ccccc3N)C2)cc1 (centres undefined)	1%	-11%	-22%	40*	68*	1%
CCc1cc(CNC(=O)CCc2nnc(CCCc3ccccc3)o2)on1	-12%	-1%	5%	58*	79*	5%
Cn1c(C(=O)NCc2cccc(F)c2)cc2cc(S(=O)(=O)N3CCCCC3)ccc21	.	2%	.	.	.	.
Nc1nonc1OCCCCOc1nonc1N	2%	2%	-3%	-1	2	-2%
CCN(CC)CCOC(=O)c1ccc(NC(=O)/C=C/c2cccs2)cc1	-3%	-4%	-22%	75*	118*	-20%
O=C(/C=C/c1ccc([N+](=O)[O-])s1)N1CCCCC1	5%	-3%	?	24*	17	1%
O=C(CSc1nnc(-c2ccc(F)cc2)o1)NC1CCCCC1	-1%	1%	17%	-2	-3	6%
O=C(CSc1nnc(SCc2ccc(Cl)cc2)s1)N/N=C/c1ccc(Cl)cc1Cl	0%	3%	10%	33*	55*	2%
Cc1ccc(CNC(=O)CSc2ccc(-c3cccs3)nn2)cc1	3%	-8%	31%	0	-6	0%
Cc1ccccc1-c1cc2nc(C)c(C)c(=O)n2[nH]1	0%	-6%	1%	23*	36*	?
Cc1ccc(NC(=O)C2CCC(CNS(=O)(=O)c3ccc4c(c3)CCCC(=O)N4)CC2)c(C)c1 (centres undefined)	.	-1%	.	.	.	.
CNC(=S)N(CCc1c(C)[nH]c2ccc(F)cc12)Cc1cccnc1	3%	-4%	4%	-4	-3	13%
COc1ccc(-c2onc(C)c2C)cc1S(=O)(=O)NCc1ccc(C)o1	.	-9%	.	.	.	.
Cc1cc2nc(SCCN3CCCC3)[nH]c2cc1C	2%	1%	-12%	12*	14	-16%
CC1CC(C)CN(c2ccc([N+](=O)[O-])nc2)C1 (centres undefined)	13%	-3%	-13%	17*	28	0%
O=S(=O)(N/N=C\C=C\c1ccccc1)c1ccc(Br)cc1	7%	-8%	4%	-1	-14	0%
Cc1cc(C)cc(C(=O)n2nc(C)c(S(=O)(=O)N3CCOCC3)c2C)c1	.	-2%	.	.	.	.
Cc1ccccc1-n1c(O)c(/C=N/NC(=O)c2ccccc2O)c(=O)[nH]c1=S	7%	-20%	2%	46*	76*	22%
COc1ccc(C(=O)OCCN2C(=O)c3ccccc3C2=O)cc1	0%	0%	-12%	17	54*	-2%
Cc1nc2cnc(N(C)C)nc2n(C)c1=O	.	-2%	.	.	.	-4%
SMILES	LmPK inhibitor	TbPYK inhibitor	RE007 growth inh	CHX counter	Shiga inhibitor	Giardia FBPA inh
Cc1ccc2nc(-c3ccc(Br)cc3)cc(C(=O)NCC3CCCO3)c2c1 (centres undefined)	.	4%	-11%	.	.	.
c1cncc(-c2csc(-c3cccnc3)n2)c1	-6%	-8%	-4%	9	27	5%
CCCN(CCC)C(=O)c1c[nH]c2ccc(S(=O)(=O)N(C)c3ccc(Cl)cc3)cc2c1=O	.	3%[15.4 µM]	.	.	.	.
CNC(=O)/C(C#N)=C/c1cc(C)n(-c2ccc(N3CCOCC3)cc2)c1C	0%	0%	-7%	12	2	4%
O=C(N/N=C/c1ccc2cccnc2c1)c1nc2ccccc2c(=O)[nH]1	-1%	2%	-15%	30*	35*	-17%
O=C(O)c1cccc(NC(=S)N/N=C/c2ccccn2)c1	5%	5%	5%	51*	131*	-10%
COc1ccc(OC)c(-c2csc(-c3c(N)c(C(=O)c4ccc(Cl)cc4)n4ccccc34)n2)c1	.	-4%	.	.	.	.
Cc1ccc(-n2[nH]c(C)c(C=Nc3ccc4[nH]c(=O)[nH]c4c3)c2=O)cc1	-3%	-7%	-12%	-3	-12	-10%
O=C(Nc1ccc(Cc2ccncc2)cc1)c1ccco1	-1%	-10%	-23%	24*	81*	1%
COc1ccc(CNC(=O)c2c3c(nc4ccccc24)C(=O)N(C2CCCCC2)C3)cc1	.	-1%	.	.	.	.
CCOc1ccc(NC(=O)CN(C)S(=O)(=O)c2cccs2)cc1	2%	-7%	-2%	30	109	-6%
COc1ccc(CCc2nnc(CCC(=O)NCc3cnc4ccccn34)o2)cc1	9%	8%	-14%	-1	17	4%
Cc1ccc(Cl)cc1NC(=O)c1cnn2c(C(F)F)cc(-c3ccccc3)nc12	.	4%	.	.	.	.
Cc1cc(C(=O)NCc2cccs2)cs1	3%	9%	-5%	16	41	-12%
N=C(N)c1ccc(N2CCN(C3CCN(CC(=O)O)CC3)CC2)cc1	.	.	.	.	.	-15%
O=C(COC(=O)c1ccc(S(=O)(=O)N2CCCC2)cc1)Nc1ccccc1	.	-16%	0%	.	.	.
CC1S/C(=N/N=C/c2ccco2)N(Cc2ccccc2)C1=O (centres undefined)	0%	-3%	-13%	35*	99*	-15%
CCC(Oc1ccccc1)C(=O)Nc1ncc([N+](=O)[O-])s1 (centres undefined)	16%	-2%	-6%	2	12	28%
CCOC(=O)/C(C#N)=C/c1cc(C)n(-c2ccc(C)cc2)c1C	5%	-8%	-2%	18*	31	-3%
CCOC(=O)CSc1nc2ccccc2c(=O)n1NC(=O)c1ccccc1	-7%	0%	14%	37*	66*	12%
COc1ccc2c(c1OC)C(=O)N(c1ccc(O)cc1)C2=O	0%	4%	-24%	-2	4	2%
CC(C)(C)c1cc(-c2n[nH]c(=S)n2-c2ccccc2F)n[nH]1	14µM*	?	-12%	40*	74*	-17%
CCc1ccc(NC(=O)C2CCN(S(=O)(=O)c3cccc(-c4noc(C)n4)c3)CC2)cc1	.	-7%	.	.	.	.
COCCNC(=O)/C(C#N)=C/c1cccs1	1%	1%	-12%	14*	31	-3%
